Measured values: PubChem BioAssay AID1159580 (chemical genetic matrix, 2015)
Among all 5,500 compounds or so, about 2,000 (36%) were called active. Another 18% or so got no clear call; they are omitted. Rule as the data show it: active = normalized growth mostly below about 0.91 (no sharp cut-off); inconclusive = no clear call, values can overlap the other calls; inactive = mostly above about 0.92. This is one part of the list.

Assay: chemical genetic growth profiling, strain panel (AID 1159580);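 also: tested at 20 µM; growth read once vehicle control cultures reached saturation at 30 °C; 1 = growth at the plate median or of vehicle wells; lower values mean less growth of the strain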
Conditions: S. cerevisiae deletion strains, growth OD
[1] = locus YAR019C, strain CDC15, hits give low values
[2] = locus YBL105C, strain PKC1, hits give low values
[3] = locus YBR135W, strain CKS1, hits give low values
[4] = locus YBR136W, strain MEC1, hits give low values
[5] = locus YBR160W, strain CDC28, hits give low values
[6] = locus YDL017W, strain CDC7, hits give low values
[7] = locus YDL028C, strain MPS1, hits give low values
[8] = locus YDL101C, strain DUN1, hits give low values
[9] = locus YDL108W, strain KIN28, hits give low values
[10] = locus YDL132W, strain cdc53, hits give low values
[11] = locus YDL214C, strain PRR2, hits give low values
[12] = locus YDR052C, strain DBF4, hits give low values
[13] = locus YDR054C, strain cdc34, hits give low values
[14] = locus YDR226W, strain ADK1, hits give low values
[15] = locus YDR477W, strain SNF1, hits give low values
[16] = locus YER123W, strain YCK3, hits give low values
[17] = locus YER133W, strain GLC7, hits give low values
[18] = locus YFL009W, strain cdc4, hits give low values
[19] = locus YFL029C, strain CAK1, hits give low values
[20] = locus YFR003C, strain YPI1, hits give low values
[21] = locus YFR019W, strain FAB1, hits give low values
[22] = locus YFR028C, strain CDC14, hits give low values
[23] = locus YGR040W, strain KSS1, hits give low values
[24] = locus YGR052W, strain FMP48, hits give low values
[25] = locus YGR092W, strain DBF2, hits give low values
[26] = locus YHR030C, strain SLT2, hits give low values
[27] = locus YHR079C, strain IRE1, hits give low values
[28] = locus YHR082C, strain KSP1, hits give low values
[29] = locus YHR205W, strain SCH9, hits give low values
[30] = locus YIL147C, strain SLN1, hits give low values
[31] = locus YJL095W, strain BCK1, hits give low values
[32] = locus YJL128C, strain PBS2, hits give low values
[33] = locus YJL157C, strain FAR1, hits give low values
[34] = locus YJR016C, strain ILV3, hits give low values
[35] = locus YJR066W, strain TOR1 (second series), hits give low values
[36] = locus YJR066W, strain TOR1, hits give low values
[37] = locus YKL048C, strain ELM1, hits give low values
[38] = locus YKL067W, strain YNK1, hits give low values
[39] = locus YKL101W, strain HSL1, hits give low values
[40] = locus YKL193C, strain SDS22, hits give low values
[41] = locus YKL203C, strain TOR2, hits give low values
[42] = locus YLR113W, strain HOG1, hits give low values
[43] = locus YLR133W, strain CKI1, hits give low values
[44] = locus YLR403W, strain SFP1, hits give low values
[45] = locus YML070W, strain DAK1, hits give low values
[46] = locus YMR001C, strain CDC5, hits give low values
[47] = locus YMR205C, strain PFK2 (second series), hits give low values
[48] = locus YMR277W, strain FCP1, hits give low values
[49] = locus YNL006W, strain LST8, hits give low values
[50] = locus YNL020C, strain ARK1, hits give low values
[51] = locus YNL161W, strain CBK1, hits give low values
[52] = locus YNL183C, strain NPR1, hits give low values
[53] = locus YNL207W, strain RIO2, hits give low values
[54] = locus YNL222W, strain SSU72, hits give low values
[55] = locus YNL307C, strain MCK1 (second series), hits give low values
[56] = locus YOL078W, strain AVO1, hits give low values
[57] = locus YOL136C, strain PFK27, hits give low values
[58] = locus YOR061W, strain CKA2, hits give low values
[59] = locus YOR119C, strain RIO1, hits give low values
[60] = locus YOR231W, strain MKK1, hits give low values
[61] = locus YOR329C, strain SCD5, hits give low values
[62] = locus YPL031C, strain PHO85, hits give low values
[63] = locus YPL153C, strain RAD53, hits give low values
[64] = locus YPL204W, strain HRR25, hits give low values
[65] = locus YPL209C, strain IPL1, hits give low values
[66] = locus YPL256C, strain CLN2, hits give low values
[67] = locus YPR025C, strain CCL1, hits give low values
[68] = locus YPR106W, strain ISR1, hits give low values
[69] = locus YPR111W, strain DBF20, hits give low values
[70] = strain NNK1, hits give low values
[71] = strain TSCII, hits give low values

Measured: normalized growth

CC(=O)Oc1ccc2c(=O)c(Oc3ccc(Cl)cc3)c(C)oc2c1
inactive: [1] 0.969 | [2] 0.964 | [3] 0.968 | [4] 0.954 | [5] 0.962 | [6] 0.963 | [7] 0.956 | [8] 0.951 | [9] 0.958 | [10] 0.96 | [11] 0.938 | [12] 0.959 | [13] 0.96 | [14] 0.957 | [15] 0.945 | [16] 0.918 | [17] 0.939 | [18] 0.97 | [19] 0.964 | [20] 0.968 | [21] 0.979 | [22] 0.963 | [23] 0.953 | [24] 0.887 | [25] 0.692 | [27] 0.897 | [28] 0.917 | [29] 0.776 | [30] 0.947 | [31] 0.7 | [32] 0.923 | [33] 0.973 | [34] 0.964 | [35] 0.953 | [36] 0.896 | [37] 0.933 | [38] 0.94 | [39] 0.908 | [40] 0.953 | [41] 0.968 | [43] 0.952 | [44] 0.887 | [45] 0.921 | [46] 0.961 | [47] 0.935 | [48] 0.969 | [49] 0.985 | [50] 0.952 | [51] 0.965 | [52] 0.875 | [53] 0.953 | [54] 0.97 | [55] 0.808 | [56] 0.95 | [57] 0.933 | [58] 0.959 | [59] 0.995 | [60] 0.834 | [61] 0.961 | [62] 0.935 | [63] 0.954 | [64] 0.943 | [65] 0.96 | [66] 0.909 | [67] 0.965 | [68] 0.955 | [69] 0.941 | [70] 0.94 | [71] 0.964
active: [26] 0.802 | [42] 0.768

COC(=O)c1ccc(Oc2c(C(F)(F)F)oc3cc(O)ccc3c2=O)cc1
inactive: [1] 0.976 | [2] 0.976 | [3] 0.975 | [4] 0.974 | [5] 0.986 | [6] 0.977 | [7] 0.979 | [8] 0.982 | [9] 0.976 | [10] 0.961 | [11] 0.949 | [12] 0.984 | [13] 0.959 | [14] 0.964 | [15] 0.948 | [16] 0.924 | [17] 0.929 | [18] 0.969 | [19] 0.976 | [20] 0.974 | [21] 0.938 | [22] 0.965 | [23] 0.941 | [24] 0.962 | [25] 0.948 | [26] 0.902 | [27] 0.926 | [28] 1.01 | [29] 0.949 | [30] 0.978 | [31] 0.904 | [32] 0.941 | [33] 0.936 | [34] 0.974 | [35] 0.93 | [36] 1.01 | [37] 0.968 | [38] 0.956 | [39] 0.945 | [40] 0.967 | [41] 1.01 | [42] 0.869 | [43] 0.95 | [44] 0.938 | [45] 0.934 | [46] 0.972 | [47] 0.969 | [48] 0.978 | [49] 0.972 | [50] 0.949 | [51] 0.962 | [52] 1.02 | [53] 0.969 | [54] 0.979 | [55] 0.95 | [56] 0.97 | [57] 0.933 | [58] 0.968 | [59] 1.02 | [60] 0.967 | [61] 0.975 | [62] 0.94 | [63] 0.935 | [64] 0.95 | [65] 0.971 | [66] 0.9 | [67] 0.98 | [68] 0.979 | [69] 0.979 | [70] 0.973 | [71] 0.96
